In test [1] the target is Lysosomal acid glucosylceramidase (Homo sapiens) (UniProt P04062). Nature of the test: Glucocerebrosidase-p2 (AID 348; in the data active = potency below about 10 µM; also: potency is read from the fitted curve at half-maximal effect). The following applies: purified GBA, blue fluorogenic substrate, 40 min. In short, it runs like this:
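Normal human glucocerebrosidase (0.2 nM) with blue fluorogenic substrate (80 uM final) in citrate/phosphate pH 5.9 with 10mM sodium taurocholate, 0.01% tween-20; 40 min RT, NaOH/glycine stop; fluorescence Ex 365/Em 440; AC50 from a titration from 0.6 nM upwards.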

Test [2] can be described thus: AP1 Signaling Pathway (AID 357). Also: % is scaled to controls: 0 for no effect and ±100 for the full control effect. The following applies: ME-180 AP-1-bla reporter, EGF-induced, beta-lactamase ratio, 5 h; at 7.69 µM (top of the series) unless noted. In short, it runs like this: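 First, ME-180 AP-1-bla cells were cultured overnight at 37 °C in low-serum Opti-MEM. Next, titrated compounds with EC50 EGF were incubated 5 hours. Finally, CCF4 was added for 2.5 hours and the 460/530 nm ratio recorded.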

Test [3] deals with Cytochrome P450 1A2 (Homo sapiens) (UniProt P05177). As to the kind of experiment: p450-cyp1a2 (AID 410; calls by dose curve; also: potency is read from the fitted curve at half-maximal effect). The note with it: recombinant CYP1A2, luciferin-ME demethylation, luminescence; series mostly up to 57 µM. Put shortly:
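20nM CYP1A2, 100uM Luciferin-ME (=Km), 100mM KPO4; cpd 10 min RT; +NADPH regen, 60 min RT; stop/detect 20 min; luminescence. Normalized to furafylline 57 uM = full inhibition.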

A short description of test [4]: NFAT Signaling Pathway (AID 444).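 Also: carbachol stimulus at about its EC50 of 1 µM final; % is scaled to controls: 0 for no effect and ±100 for the full control effect.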 The following applies: Jurkat NFAT-bla M1, carbachol, beta-lactamase ratio, 5 h; at 7.69 µM (top of the series) unless noted. In short, it runs like this:
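Jurkat cells with NFAT-driven β-lactamase reporter and co-expressed M1 receptor, stimulated with carbachol (final 1 uM, ~EC50), compound titration, 5 h at 37 °C. CCF4 loaded 1 h at RT; 460/530 nm ratio gave %activity and AC50.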

Test [5] in a line: Stat Signaling Pathway (AID 446).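 Also: ME-180 cervical cancer cells given 40 pM IL-6 alongside compound; SIE-controlled beta-lactamase reporter measured as 460/530 nm FRET emission ratio; % is scaled to controls: 0 for no effect and ±100 for the full control effect.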 The following applies: ME-180 SIE beta-lactamase reporter, IL-6 stimulated, 5 h; at 7.69 µM (top of the series) unless noted. Put shortly: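 Normalization used AC90 stimulation (300 pM IL-6) and AC90 inhibition (125 nM pan-JAK inhibitor at 40 pM IL-6). The underlying signal is SIE-driven beta-lactamase in ME-180 cells after 5 h IL-6 exposure with compound.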

The target in test [6] is Glucocorticoid receptor (Homo sapiens) (UniProt P04150). As to the kind of experiment: GR-GFP Redistribution (AID 450;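 active = compounds whose dose series gives a full or clear partial fitted curve of increased nuclear translocation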; also: potency is read from the fitted curve at half-maximal effect). The following applies: U2OS GR-GFP nuclear translocation, laser cytometry, 2 h.
Test [7] has the same target. As to the kind of experiment: GR-EFC Redistribution (AID 451; calls by dose curve; also: potency is read from the fitted curve at half-maximal effect). The following applies: CHO-K1 GR-EFC translocation, beta-gal luminescence, 2 h. In short, it runs like this: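 CHO-K1 cells expressing nuclear EA and GR-ED fragments of b-gal; compounds titrated up to 46 uM final, 2 h at 37 C. GR nuclear translocation read as complemented b-gal luminescence after 1 h RT detection.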

Test [8] concerns the target Mitogen-activated protein kinase 10 (Mus musculus) (UniProt Q61831). As to the kind of experiment: JNK3 AlphaScreen Assay (AID 530).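 Also: kinase came from lysate of stimulated human HepG2 cells; signal reports phosphorylation of biotinylated GST-cJun 1-79 at Ser73 with 10 µM ATP; % is scaled to controls: 0 for no effect and ±100 for the full control effect.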 The note with it: JNK3 lysate, c-Jun phosphorylation; series mostly up to 57.1 µM. Put shortly: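 HepG2 lysate (IL-1b/TNFa pre-activated) + biotin-GST-cJun 1-79 + anti-pSer73 cJun; cpd titration, 15 min RT; ATP 10 uM start; Tris pH 7.6, MgCl2, DTT, vanadate; beads in EDTA buffer; AlphaScreen.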

Test [9] addresses 3',5'-cyclic-AMP phosphodiesterase 4B (Homo sapiens) (UniProt Q07343). Nature of the test: qHTS Assay for Inhibitors of PDE-IV (AID 607; active = well fitted activation curve with a large enough effect in the main read-out, with a control signal flat, not every such curve was filed as active; also: % of control where 0% means no effect). The following applies: HEK293 ACTOne CNG channel cells, membrane potential fluorescence; series mostly up to 22.9 µM. Put shortly:
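HEK293 ACTOne cells with CNG channel (1000/well), endogenous PDE4; membrane potential dye, compounds up to 22.9 uM final. Fluorescence Ex 535/Em 590; RO 20-1724 (100 uM final) as reference.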
For orientation: In qHTS, concentration-response curves come from the screen itself.

The target in test [10] is Cytochrome P450 3A4 (Homo sapiens) (UniProt P08684). As to the kind of experiment: qHTS Assay for Inhibitors and Substrates of Cytochrome P450 3A4 (AID 884; active = well fitted curve in the direction sought with a large enough effect; an effect the other way counts as inactive or inconclusive; also: nearly all actives have a fitted effect of over 50% in size; also: potency is read from the fitted curve at half-maximal effect). The following applies: recombinant CYP3A4, Luciferin-PPXE luminescence; series mostly up to 57.1 µM. In short, it runs like this:
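Luminescent readout of luciferin produced by CYP3A4 (20 nM) dealkylation of Luciferin-PPXE, 25 uM (its KM). NADPH-driven reaction ran 60 min at RT after 10 min compound preincubation; data scaled to 57 uM ketoconazole as 100% inhibition.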

Test [11] can be described thus: Primary qHTS for small molecule stabilizers of the endoplasmic reticulum resident proteome: Secreted ER Calcium Modulated Protein (SERCaMP) assay (AID 1508630; active = well fitted curve in the direction sought with a large enough effect; an effect the other way counts as inactive or inconclusive; also: % is scaled to controls: 0 for no effect and ±100 for the full control effect). The following applies: SH-SY5Y GLuc-SERCaMP (Gaussia luciferase released on ER calcium loss) secretion, thapsigargin, luminescence; series mostly up to 38.4 µM. Put shortly:
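The SH-SY5Y reporter protocol was run at 3 concentrations up to 38.3 uM (primary) or 11 concentrations (follow-up): 16 h compound, 100 nM thapsigargin for 4 h, then extracellular luciferase luminescence.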

Test [12] addresses Cytochrome P450 3A4 (Homo sapiens) (UniProt P08684). Nature of the test: qHTS Assay for Activators of Cytochrome P450 3A4 (AID 885; active = well fitted curve in the direction sought with a large enough effect; an effect the other way counts as inactive or inconclusive; also: nearly all actives have a fitted effect of over 65% in size). The following applies: recombinant CYP3A4, Luciferin-PPXE luminescence, 60 min; series mostly up to 57.1 µM. In short, it runs like this:
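Human CYP3A4 dealkylates Luciferin-PPXE to luciferin, which luciferase detection converts to light. Substrate was at its KM (25uM), buffer 200mM KPO4, reaction 60 min at RT.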

A short description of test [13]: qHTS Assay for Identification of Small Molecule Agonists for Hypoxia Response Element Signaling Pathway (AID 914; active = well fitted activation curve with a large enough effect in the signal ratio, with a control signal flat, not every such curve was filed as active; the % refers to the signal ratio; also: % of control where 0% means no effect). The note with it: ME-180 (cervical carcinoma) HRE-bla reporter, beta-lactamase ratio, CoCl2, 17 h; activation: hits give high values. In short, it runs like this:
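HRE-bla ME-180 cells with beta-lactamase reporter under hypoxia response element, compounds with EC50 CoCl2 for 17 hours at 37 C. CCF4 substrate, 460nm/530nm emission ratio gave %Activity; AC50 from titration series.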

For test [14], the target named is Cytochrome P450 2C9 (Homo sapiens) (UniProt P11712). As to the kind of experiment: qHTS Assay for Inhibitors and Substrates of Cytochrome P450 2C9 (AID 883; active = well fitted curve in the direction sought with a large enough effect; an effect the other way counts as inactive or inconclusive; also: potency is read from the fitted curve at half-maximal effect; nearly all actives have a fitted effect of over 60% in size). The following applies: recombinant CYP2C9, luciferin-H luminescence, 60 min; series mostly up to 57.1 µM. Put shortly: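 Human CYP2C9 (10nM) with Luciferin-H at 100uM (its KM) in 25mM KPO4; compound preincubated 10 min at 37C, then NADPH regeneration for 60 min at 37C. Luciferin read by luminescence after detection reagent; normalized to 57uM sulphaphenazole as full inhibition.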

Values without a mark were called inactive. Results filed as inconclusive are left out. Active and inactive are the calls of the source. Unless noted, calls follow the shape of the dose curve; as a rule, active = well fitted curve in either direction with a large enough effect (not every such curve was filed as active); inconclusive = small, poorly fitted or top-dose-only effect, or another doubt; inactive = flat fitted curve, though single readings scatter. A value given as a limit tells only on which side of the number the result lay.

3',5'-cyclic-AMP phosphodiesterase 4B (Homo sapiens), sequence (Q07343 whole entry, looked up): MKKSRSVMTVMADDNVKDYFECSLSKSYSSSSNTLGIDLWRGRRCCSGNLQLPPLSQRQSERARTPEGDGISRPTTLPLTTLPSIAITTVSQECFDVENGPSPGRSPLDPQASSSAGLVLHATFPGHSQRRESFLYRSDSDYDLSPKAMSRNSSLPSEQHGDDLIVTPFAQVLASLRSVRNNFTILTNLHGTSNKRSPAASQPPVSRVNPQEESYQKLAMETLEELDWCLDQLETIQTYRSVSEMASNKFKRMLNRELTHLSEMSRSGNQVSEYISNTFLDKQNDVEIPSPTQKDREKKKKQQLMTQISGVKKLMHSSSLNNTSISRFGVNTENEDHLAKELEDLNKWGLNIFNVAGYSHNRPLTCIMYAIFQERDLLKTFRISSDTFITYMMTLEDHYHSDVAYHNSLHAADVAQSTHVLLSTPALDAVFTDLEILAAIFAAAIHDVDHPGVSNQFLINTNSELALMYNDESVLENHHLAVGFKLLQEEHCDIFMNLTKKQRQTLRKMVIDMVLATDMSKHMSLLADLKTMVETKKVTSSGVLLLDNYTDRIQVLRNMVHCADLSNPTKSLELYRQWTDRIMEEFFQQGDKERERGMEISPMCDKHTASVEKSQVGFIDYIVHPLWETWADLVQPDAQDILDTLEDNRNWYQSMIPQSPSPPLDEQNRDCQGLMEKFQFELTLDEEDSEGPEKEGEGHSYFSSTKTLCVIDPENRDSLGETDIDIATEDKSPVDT
Glucocorticoid receptor (Homo sapiens), sequence (P04150 whole entry, looked up, the tested form may be a part): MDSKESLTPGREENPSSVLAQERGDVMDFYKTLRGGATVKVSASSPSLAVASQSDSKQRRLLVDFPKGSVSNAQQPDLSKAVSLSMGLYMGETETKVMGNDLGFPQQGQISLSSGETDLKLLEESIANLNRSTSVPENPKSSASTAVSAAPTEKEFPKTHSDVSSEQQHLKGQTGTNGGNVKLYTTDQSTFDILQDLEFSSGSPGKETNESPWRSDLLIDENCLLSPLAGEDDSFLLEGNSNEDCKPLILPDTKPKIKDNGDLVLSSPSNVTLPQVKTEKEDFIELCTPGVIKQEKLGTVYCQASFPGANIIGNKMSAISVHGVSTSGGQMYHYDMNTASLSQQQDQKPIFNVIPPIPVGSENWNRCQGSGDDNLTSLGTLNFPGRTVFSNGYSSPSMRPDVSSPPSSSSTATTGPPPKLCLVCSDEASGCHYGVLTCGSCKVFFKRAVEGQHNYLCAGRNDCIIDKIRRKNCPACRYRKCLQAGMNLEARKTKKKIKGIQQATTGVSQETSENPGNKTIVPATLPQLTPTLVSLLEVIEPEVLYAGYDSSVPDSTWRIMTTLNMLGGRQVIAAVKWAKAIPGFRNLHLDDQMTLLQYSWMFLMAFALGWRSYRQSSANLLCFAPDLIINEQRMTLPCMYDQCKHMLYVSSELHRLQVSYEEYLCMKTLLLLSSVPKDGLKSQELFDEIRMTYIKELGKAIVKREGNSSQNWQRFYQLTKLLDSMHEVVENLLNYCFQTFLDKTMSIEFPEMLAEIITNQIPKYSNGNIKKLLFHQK
Lysosomal acid glucosylceramidase (Homo sapiens), sequence (P04062 whole entry, looked up): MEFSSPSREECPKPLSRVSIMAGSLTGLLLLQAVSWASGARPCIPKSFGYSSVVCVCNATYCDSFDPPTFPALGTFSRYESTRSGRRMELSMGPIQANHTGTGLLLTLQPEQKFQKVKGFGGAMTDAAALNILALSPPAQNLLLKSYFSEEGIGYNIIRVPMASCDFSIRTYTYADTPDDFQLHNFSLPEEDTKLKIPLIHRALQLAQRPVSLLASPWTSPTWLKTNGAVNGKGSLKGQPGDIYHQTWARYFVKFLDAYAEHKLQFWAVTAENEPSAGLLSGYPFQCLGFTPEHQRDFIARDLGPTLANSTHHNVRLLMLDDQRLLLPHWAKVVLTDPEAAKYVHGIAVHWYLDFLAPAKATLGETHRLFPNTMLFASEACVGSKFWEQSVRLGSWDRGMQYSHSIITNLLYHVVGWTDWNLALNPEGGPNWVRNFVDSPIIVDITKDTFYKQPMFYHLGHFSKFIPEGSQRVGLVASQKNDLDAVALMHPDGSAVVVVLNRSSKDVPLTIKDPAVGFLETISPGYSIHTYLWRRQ
Cytochrome P450 1A2 (Homo sapiens), sequence (P05177 whole entry, looked up): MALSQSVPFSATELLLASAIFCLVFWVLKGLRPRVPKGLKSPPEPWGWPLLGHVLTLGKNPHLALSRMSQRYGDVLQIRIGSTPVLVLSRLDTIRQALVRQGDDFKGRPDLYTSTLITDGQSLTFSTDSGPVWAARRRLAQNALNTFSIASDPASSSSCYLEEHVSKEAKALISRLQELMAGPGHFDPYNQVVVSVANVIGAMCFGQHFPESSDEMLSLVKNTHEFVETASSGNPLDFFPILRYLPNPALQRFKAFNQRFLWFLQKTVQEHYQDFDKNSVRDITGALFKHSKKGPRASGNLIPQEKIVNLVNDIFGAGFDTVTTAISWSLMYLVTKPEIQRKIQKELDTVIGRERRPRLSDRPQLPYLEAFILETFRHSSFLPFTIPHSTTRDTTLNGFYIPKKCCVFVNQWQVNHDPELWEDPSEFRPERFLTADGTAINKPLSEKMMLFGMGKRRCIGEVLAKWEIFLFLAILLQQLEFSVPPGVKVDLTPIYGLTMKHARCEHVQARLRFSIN
Cytochrome P450 3A4 (Homo sapiens), sequence (P08684 whole entry, looked up): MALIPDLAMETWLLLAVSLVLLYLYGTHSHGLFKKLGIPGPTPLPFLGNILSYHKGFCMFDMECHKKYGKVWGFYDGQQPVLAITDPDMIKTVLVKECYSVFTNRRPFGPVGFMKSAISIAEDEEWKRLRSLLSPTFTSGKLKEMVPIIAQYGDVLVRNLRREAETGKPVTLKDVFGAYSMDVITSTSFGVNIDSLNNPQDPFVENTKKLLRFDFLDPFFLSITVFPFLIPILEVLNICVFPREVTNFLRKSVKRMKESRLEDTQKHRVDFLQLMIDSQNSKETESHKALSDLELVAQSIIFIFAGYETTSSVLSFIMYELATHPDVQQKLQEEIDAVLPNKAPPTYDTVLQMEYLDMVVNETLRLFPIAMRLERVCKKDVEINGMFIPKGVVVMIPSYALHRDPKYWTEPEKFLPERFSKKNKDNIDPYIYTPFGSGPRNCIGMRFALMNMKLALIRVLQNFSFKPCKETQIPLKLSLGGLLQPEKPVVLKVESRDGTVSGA
Cytochrome P450 2C9 (Homo sapiens), sequence (P11712 whole entry, looked up): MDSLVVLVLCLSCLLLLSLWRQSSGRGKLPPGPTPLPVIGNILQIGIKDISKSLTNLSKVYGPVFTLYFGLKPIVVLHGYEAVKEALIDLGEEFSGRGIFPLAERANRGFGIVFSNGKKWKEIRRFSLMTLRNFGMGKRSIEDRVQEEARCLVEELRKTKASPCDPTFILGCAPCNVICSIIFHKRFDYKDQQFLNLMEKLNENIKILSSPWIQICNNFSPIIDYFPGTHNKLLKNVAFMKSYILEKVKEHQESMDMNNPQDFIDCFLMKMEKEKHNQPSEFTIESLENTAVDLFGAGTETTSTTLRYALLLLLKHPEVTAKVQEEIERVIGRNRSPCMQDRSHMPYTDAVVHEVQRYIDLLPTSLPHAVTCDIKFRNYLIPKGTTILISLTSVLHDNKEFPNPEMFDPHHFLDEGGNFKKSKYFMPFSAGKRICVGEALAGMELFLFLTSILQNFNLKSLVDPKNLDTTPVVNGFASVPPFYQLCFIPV

With `Cn1c(=O)c(-c2ccc(F)cc2)nc2cnc(Oc3ccccc3)nc21`, the Potency in test [1] is above 11.4 µM; in test [3], 0.316 µM (active); in [6], above 9.22 µM; in test [7] it was above 46 µM. For the same compound, the figures for the activity change, negative = inhibition in test [2] and in test [4] were 14.3% and 5.5%, respectively. In [5], the activity, negative = inhibition is -0.989%. Also, the Potency result in test [8], in test [9] and in [10] was “inactive” throughout. Moreover, in test [11], the result was inactive.

On to `Cc1nc2cnc(Nc3ccccc3)nc2n(Cc2cccs2)c1=O`, for which the Potency in test [1] was above 11.4 µM; in [3], 1.58 µM (active); in [6] it was above 9.22 µM; in test [7], above 46 µM; in test [10], 7.94 µM (active). In addition, the activity change, negative = inhibition in [2] is 6.83%; in test [4], 31.1%. The activity, negative = inhibition in test [5] is 10.1%. In addition, the Potency result in test [8], in test [9] and in [12] was “inactive” in each case. Besides, the outcome in test [11] was inactive.

Turning to `Cc1cnc(CNc2ncncc2-c2ccc3c(c2)OCO3)cn1`, the Potency is above 11.4 µM in [1]; 2 µM (active) in test [3]; above 46 µM in [6]; above 46 µM in test [7]; 1.58 µM (active) in test [10]. Also, the activity change, negative = inhibition is -10.4% in test [2] and -2.24% in test [4]. Moreover, the activity, negative = inhibition in [5] is 4.5%. The Potency entry in test [8], in test [9] and in test [12] was “inactive” each time. For the same compound, in [11], the outcome was inactive.

As to `O=c1c(CCc2ccccc2)nc2cncnc2n1C1CC1`, the Potency in test [1] is above 11.4 µM; in test [3], 6.31 µM (active); in test [6] it was above 9.22 µM; in test [7], above 46 µM. Also, the activity change, negative = inhibition in test [2] was -0.738%; in test [4] it was -8.26%. For the same compound, in [5], the activity, negative = inhibition was -4.39%. Besides, the Potency result in test [8], in test [9] and in test [12] was “inactive” each time. The activation in test [13] is 6.89%. In test [11], the outcome was inactive.

Consider `CN(C)c1ncc2nc(-c3ccc(F)cc3)c(=O)n(CCC#N)c2n1`, for which the Potency is above 11.4 µM in test [1], 1.26 µM (active) in [3], above 9.22 µM in test [6] and above 46 µM in [7]. Also, the activity change, negative = inhibition was 4.59% in test [2] and 8.55% in test [4]. Besides, the activity, negative = inhibition in test [5] is 23.5%. For the same compound, the Potency result in test [8] and in test [9] was “inactive” in each case. Moreover, in [11], the result was inactive.

For `Cc1nc2cncnc2n(-c2ccccc2)c1=O`, the Potency in test [1] is above 11.4 µM; in test [3] it was 10 µM (active); in test [6], above 9.22 µM; in test [7], above 46 µM. For the same compound, the values for the activity change, negative = inhibition in test [2] and in test [4] were -11.8% and -0.117%, respectively. The activity, negative = inhibition in [5] was -12.5%. In addition, the Potency result in [8], in test [9] and in test [12] was “inactive” each time. The result in test [11] was inactive.

On to `COCCn1c(=O)c(-c2ccc(Cl)cc2)nc2cnc(Oc3ccccc3)nc21`, for which the Potency is above 11.4 µM in test [1]; 0.794 µM (active) in test [3]; above 9.22 µM in test [6]; above 46 µM in [7]; 7.94 µM (active) in [14]. For the same compound, the activity change, negative = inhibition in test [2] was -8.55%; in test [4], 17.4%. Besides, the activity, negative = inhibition in [5] was -10%. Also, the Potency result in test [8], in test [9] and in test [12] was “inactive” each time. Further, the outcome in test [11] was inactive.
